SMILES strings stand for the structures. “And” between values parts separate entries of the source, which are not always exact repeats. Equal values may be shown once. Screen size: about 290,000 compounds; about 3,000 (1%) were called active. Rule as the data show it: active = inhibition mostly above about 36% (no sharp cut-off); inactive = mostly below about 34%. This excerpt belongs to a sample that is enriched for actives. The source holds several records for some structures; these can differ, active in one and inactive in another.

This passage reports inhibition results from PubChem BioAssay AID1578 (Sanford-Burnham Center for Chemical Genomics, 2009).

The assay in a line: NOD1 signaling inhibitors, primary screen, cell-based, luminescence, uHTS (AID 1578).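 Also: HEK-293T reporter cells stimulated with the NOD1 agonist gamma-tri-DAP.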 Conditions: NOD1-driven NF-kB luciferase reporter cells, at 4 µM, stronger effect = higher value. (In general: In a reporter assay the amount or activity of a reporter protein is the signal.)
Regarding `CC(C)C(=O)NC(NC1CCS(=O)(=O)C1)C(Cl)(Cl)Cl` (configuration not stated), the inhibition is -26.8% (inactive).
To `COc1cc(-c2cc(C(=O)Nc3ccc(O)cc3)c3ccccc3n2)cc(OC)c1OC` belongs 6.4% (inactive); to `O=C1c2cccc3cc([N+](=O)[O-])cc(c23)C(=O)N1/N=C/c1ccc(O)cc1O`, 8.5% (inactive); to `CCn1cc(/C=N/NC(=O)c2cc3c(ccc4ccccc43)o2)c2ccccc21`, 32% (inactive).
In the case of `O=C1c2ccccc2C(=O)N1CCCC(=O)N1CCCc2ccccc21` it was -23.6% (inactive); in that of `COc1ccc(CCn2c(C)cc(C(=O)CCl)c2C)cc1OC`, 59.7% (active); in that of `Cn1c(-c2ccccc2)cnc1SCC(N)=O`, 0.4% (inactive).
In the case of `CCCCn1c(Oc2ccc(C(=O)OC)cc2)nc2c1c(=O)n(C)c(=O)n2C`, the inhibition was 9.2% (inactive).
In the case of `COc1ccc(-c2nc(-c3ccccn3)no2)cc1` it was 99% (active).
As for `O=Cc1s/c(=N\S(=O)(=O)c2ccccc2)n(CCCCl)c1Cl`, the inhibition was 17.3% (inactive).
On to `Cc1nnc(SCC(=O)NNC(=O)c2ccc(Br)cc2)n1C`, for which the inhibition was -33.3% (inactive).
`C(=C1/CCCC2=C1Nc1ncnn1C2c1ccccc1)/c1ccccc1` (configuration not stated): the inhibition was 3.1% (inactive).
Regarding `Cc1onc(-c2c(F)cccc2Cl)c1C(=O)NC1=NCCS1`, the inhibition is -2% (inactive).
To `O=C(Nc1ccc(S(=O)(=O)Nc2nccs2)cc1)c1ccc(F)cc1` belongs -13.9% (inactive); to `COC(=O)c1cc(=O)n(Cc2ccc3c(c2)OCO3)c(=Nc2ccccc2)s1`, 73.6% (active).
For the compound `CN(C)N(Cc1ccccc1)C(=O)C(O)(c1ccccc1)c1ccccc1`, the inhibition was 63.1% (active).
To `Cc1ccnc(NC(=O)/C=C/c2ccccc2[N+](=O)[O-])c1` belongs -40.4% (inactive); to `O=C1C2C3C=CC(CO)(O3)C2C(=O)N1c1ccc(-c2ccccc2)cc1` (configuration not stated), 35.6% (inactive).
In the case of `NC(=O)c1c(NC(=O)c2ccccc2Cl)sc2c1CCC2` it was -50% (inactive).
In the case of `Cc1ccc2nc(-c3ccc(NC(=O)c4cccnc4)cc3)oc2c1` it was 58.7% (active); in that of `CCCOc1ccc(OCCCCNC(C)CC)cc1` (configuration not stated), 0.5% (inactive).
Regarding `CCN1CCN(CCOCCOc2ccccc2)CC1`, the inhibition is 75.5% (active).
To `O=C1/C(=C\c2cccc(O)c2O)SC(=S)N1Cc1ccccc1` belongs -20.4% (inactive); to `O=C(CCCn1c(=S)[nH]c2cc3c(cc2c1=O)OCO3)N1CCN(c2ccc(F)cc2)CC1`, -8.6% (inactive).
For the compound `O=C(O)CSc1cccc2cccnc12`, the inhibition is 36% (inactive) and 65.2% (active).
In the case of `OCCC1CN(Cc2cccc3nonc23)CCN1C1CCCCC1` (configuration not stated) it was -25.9% (inactive); in that of `O=C(c1ccc(Oc2ccccc2)cc1)C1CCCN(C(=O)c2cnccn2)C1` (configuration not stated), -4.3% (inactive).
For the compound `Cc1nc2cc(CO)ccc2n1C`, the inhibition is -15.3% (inactive).
To `Cc1c(CCOC(=O)c2cc([N+](=O)[O-])cc([N+](=O)[O-])c2)sc[n+]1CC(=O)c1ccccc1` belongs -27.6% (inactive); to `COc1cccc(C=Nc2cccnc2)c1O`, -7.3% (inactive).
To `CCOc1cccc(NC(=O)C2CC(=O)N(C)C(=Nc3cccc(F)c3)S2)c1` (configuration not stated) belongs 73.6% (active); to `Cc1cccc(Oc2ccc(N)cc2)c1`, -25.9% (inactive); to `CCOC(=O)CNC(=O)CSc1ncnc2c1cnn2-c1ccccc1`, -10.2% (inactive).
For the compound `CCOC(=O)/C(=C\c1ccc(OC(F)F)cc1)C1=Nn2c(nnc2-c2ccc(Cl)cc2)SC1`, the inhibition was 92.7% (active).
In the case of `Oc1ccc(N=Nc2ccc3c(c2)OCCO3)c(O)c1` it was -2.2% (inactive).
To `COc1cccc2c(Nc3ccccc3C)cc(C)nc12` belongs 6.4% (inactive); to `CC(=O)Nc1ccc(NC(=O)CSc2nnc(NC(=O)C3CC3)s2)cc1`, -6.1% (inactive); to `Cc1ccc(Sc2ccc(/C=N/O)cc2[N+](=O)[O-])cc1`, 54.4% (active).
As for `Cc1cccc(C(=O)Nc2sc3c(c2C(=O)O)CCC3)c1`, the inhibition was -0.7% (inactive).
As for `Cc1cccc(C(P(=O)(c2ccccc2)c2ccccc2)P(=O)(c2ccccc2)c2ccccc2)n1`, the inhibition is -2.9% (inactive).
`Cc1ccc2c(c1)cc(CN(Cc1cccnc1)C(=O)c1ccccc1)c1nnnn12`: the inhibition was -33.2% (inactive).
Regarding `COc1ccccc1N1CCN(C(=O)C2CC=CCC2C(=O)O)CC1` (configuration not stated), the inhibition was -7.7% (inactive).
In the case of `O=C1OCCN1c1c(-c2ccccc2)c(-c2cccs2)nc2c(-c3ccccc3)cccc12` it was 66% (active).
Take `COc1ccc(-n2cc(CNC3CCN(C)CC3)c(-c3cccc(F)c3)n2)cc1`: the inhibition is 14.5% (inactive).
For `COc1ccc(-n2c(Cc3cccn3C)nnc2SCC(=O)Nc2cccc(C)c2C)cc1`, the inhibition was 33.3% (inactive).
Take `Cc1[nH][nH]c(=O)c1/C=N/N1CCOCC1`: the inhibition is -39.8% (inactive).
For the compound `COc1ccc(N=CC2=C(O)c3ccccc3C2=O)c(OC)c1`, the inhibition was 72% (active).
To `c1coc(CNc2nc(-c3ccncc3)cs2)c1` belongs -35.7% (inactive); to `CCOC(=O)/C(=N\Nc1ccccc1)P(=O)(c1ccccc1)c1ccccc1`, 43.4% (active); to `Cc1ccc(C(=O)NNC2=Nc3cccc4cccc2c34)cc1`, 34% (inactive).
For the compound `O=C(OCC(=O)N1CCc2ccccc21)c1c2c(nc3ccccc13)CCCCC2`, the inhibition is 4.9% (inactive).
In the case of `CCOC(=O)C1CCCN(C(=O)CNC(=O)Cn2ccc3ccccc3c2=O)C1` (configuration not stated) it was -4.8% (inactive).
In the case of `CCOC(=O)c1ccc(NC(=O)CN2CCc3ccccc3C2)cc1` it was -2.1% (inactive); in that of `C=CCOc1ccccc1CNc1ccc2c(c1)OCCO2`, 58.5% (active); in that of `O=C(Cc1ccc(Br)cc1)NC1CCCc2ccccc21` (configuration not stated), -30.2% (inactive).
To `Cc1ccc(OCCSCc2nnc(NC(=O)Nc3cccc(Cl)c3)s2)cc1` belongs 13.6% (inactive).
For the compound `Oc1[nH]c(N=C2N=c3ccccc3=N2)c2ccccc12`, the inhibition was 42.6% (active).
To `CCOC(=O)c1c(C)oc2c1c(C=NCCO)c(O)c1ccccc12` belongs -37.2% (inactive); to `O=C1NC(=S)S/C1=C\c1ccc(SCc2ccco2)o1`, -10.8% (inactive).
In the case of `CCNc1nc(Oc2ccc(C(=O)OC)cc2)nc(N(C)C)n1` it was -15.3% (inactive); in that of `CN1CCCN(C(=O)c2ccc(Cl)s2)CC1`, -15% (inactive).
On to `CCOC(=O)c1c(NC(=O)c2cccc(N3C(=O)CCC3=O)c2)sc2c1CCN(CC)C2`, for which the inhibition was -16.7% (inactive).
In the case of `CC1CCc2sc3ncnc(N4CCN(C)CC4)c3c2C1` (configuration not stated) it was 13.5% (inactive).
In the case of `C/C(=N/NC(=O)c1ccncc1)c1ccc(NC(=O)c2ccccc2)cc1` it was -8.8% (inactive); in that of `CCOC(=O)c1c(C)c2c(=O)[nH]cnc2n1-c1ccccc1`, 32.5% (active).
In the case of `Cc1cc(=O)oc(C)c1C(=O)OCC(=O)c1ccc(Br)cc1` it was -27.3% (inactive); in that of `Cn1c(=O)c([N+](=O)[O-])c(Cl)c2ccccc21`, -31.4% (inactive); in that of `c1csc(-c2nnc(N3CCOCC3)c3ccccc23)c1`, 2.4% (inactive).
Regarding `Cc1ccc(NC(=S)NNC(=O)c2c(Cl)c(C)nn2C)cc1`, the inhibition was 0% (inactive).
To `COC(=O)c1ccccc1C(=O)c1cccc2ccccc12` belongs 30.1% (inactive); to `CCOC(=O)/C(C#N)=C\C1=C(N2CCOCC2)CC(C)(C)OC1`, -33.6% (inactive); to `O=C(NCc1cccnc1)/C(=C/c1ccc(-c2cccc(C(F)(F)F)c2)o1)NC(=O)c1ccccc1`, 11.9% (inactive).
To `CCOC(=O)Cc1ccc(NC(=O)c2ccc(C(C)(C)C)cc2)cc1` belongs 69.9% (active).
To `CS(=O)(=O)c1ccc(Cl)c(NC(=O)CCl)c1` belongs 43.3% (active).
In the case of `Cc1ccc(C2C3C(=O)N(c4ccc(C)cc4)C(=O)C3N3CCCN23)cc1` (configuration not stated), the inhibition is -7.6% (inactive).
To `CCN(CC)C(=O)CSC(Nc1ccc(F)cc1)=C(C#N)C#N` belongs 4.2% (inactive).
In the case of `CC1=NN(c2cccc(C(=O)O)c2)C(=O)/C1=C\C=C/c1ccccc1` it was 58.9% (active); in that of `CSc1nc2ccc(NC(=O)c3ccco3)cc2s1`, -41.5% (inactive); in that of `Cc1cccc(N=c2oc3cc(O)ccc3cc2C(N)=O)c1`, 44.6% (inactive).
To `COc1cccc2sc3ccc(C#Cc4ccc(N)cc4)cc3c(=O)c12` belongs -70% (inactive); to `CC(C)c1ccc(NC2CCCN(C(=O)c3ccc(N4CCOCC4)cc3)C2)cc1` (configuration not stated), -4% (inactive); to `Cc1cc(/C=N/N2CCN(C)CC2)c(C)n1-c1ccc(Cl)cc1`, -8.4% (inactive).
Take `O=C(CSc1nccn1Cc1ccc(F)cc1)NC1CCCC1`: the inhibition was -2.9% (inactive).
Consider `COc1ccc(-c2c3c(nc4sc5c(=O)[nH]c(C)nc5c24)CCC3)cc1`, for which the inhibition was -23.6% (inactive).
To `CC(=O)c1cnc(Oc2cc(Cl)ccc2Cl)nc1C` belongs -14.2% (inactive).
`CCCCCCNC(=O)CCc1nc2cccnc2n1Cc1ccc(OC)cc1`: the inhibition is -10.4% (inactive).
In the case of `CCc1ccnc(NC(=O)NS(=O)(=O)c2ccc(C)cc2)c1`, the inhibition was -11.9% (inactive).
In the case of `COCCNC(=O)/C(C#N)=C/c1ccc(O)c([N+](=O)[O-])c1` it was -50.1% (inactive).
In the case of `CCn1c(=O)cc(OCC(=O)NCc2cccs2)c2ccccc21` it was -18.7% (inactive).
As for `CCC(=O)NC(c1cccs1)c1cc(Cl)c2cccnc2c1O` (configuration not stated), the inhibition is 32.2% (inactive).
To `O=C(O)CCC(=O)Nc1ccc(N=Nc2ccccc2)cc1` belongs -26.1% (inactive).
In the case of `NCC(=O)c1cccc2ccc[n+]([O-])c12` it was -2.6% (inactive).

By inhibition is commonly meant the change of the read-out against control, counted positive when it falls.
